CCHF vOTU inh – CCHFV vOTU protease inhibition; Pep-AMC fluorescence; inhibition, % at 11.5 µM; actives 0.55% (n = 370,000); AID 651958; in the data active means inhibition above about 30%; further: 0% = vehicle wells with enzyme and 100% = no enzyme wells
3CLpro inhibitor – SARS-CoV 3CLpro protease inhibition; actives 0.14% (n = 290,000); P0C6X7; inhibition, % at 6 µM; recombinant SARS-CoV 3CLpro, quenched FRET peptide cleavage; in the data active means inhibition above about 12%
ugtP null kill – compounds lethal to S. aureus RN4220 ugtP deletion mutant; actives 0.54% (n = 330,000); AID 1259309; growth inhibition, % (no concentration beside the values); OD600 growth, 16 h; in the data active means growth inhibition above about 68%;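 further: plate controls were untreated wells for no effect and antibiotic for full effect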
MazEF act – MazEF (E. coli) toxin RNase activation | activation, % at 20 µM | actives 0.32% (n = 350,000) | P0AE70 | FAM/BHQ RNA-DNA oligo cleavage fluorescence, 5 h | AID 504720; in the data active means activation above about 50%
Target sequence (P0AE70 whole entry, looked up): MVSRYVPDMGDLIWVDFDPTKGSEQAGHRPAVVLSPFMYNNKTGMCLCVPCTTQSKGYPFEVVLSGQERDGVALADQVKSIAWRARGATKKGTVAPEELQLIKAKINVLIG
Mtb betalactam – beta-lactam sensitization of Mtb H37Rv; M. tuberculosis H37Rv growth with meropenem, percent inhibition; inhibition, % at 25 µM; actives 0.27% (n = 330,000); call rule not given here;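 further: growth measured after seven days incubation then overnight dye step; 0% = bacteria only wells and 100% = bacteria with antibiotic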
Sa RN4220 lethal – S. aureus RN4220 growth inhibition; AID 1259311; actives 0.33% (n = 330,000); OD600, 16 h; inhibition, % (concentration not given with the values); in the data active means inhibition above about 85%;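 further: plate controls were untreated cells for no effect and reference antibiotic for full effect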
Active calls of the source: *; ? = inconclusive; . = no result given; + = active, no number. Only some compounds are listed: those with a hit (about 1.3% of all), similar ones and a draw of the others.

SMILES | CCHF vOTU inh | 3CLpro inhibitor | ugtP null kill | MazEF act | Mtb betalactam | Sa RN4220 lethal
O=C(C=Cc1ccc(Cl)cc1)c1ccc([N+](=O)[O-])o1 | . | . | 99.1* | . | . | 79.0
CC(=O)c1cccc(N=Nc2c(C)[nH]c3ccccc23)c1 | 10.3 | 2.7 | -9.3 | -6.8 | 15.9 | -6.4
CCCCNC(=O)C(C#N)=c1sc(=Cc2ccccc2OC(F)F)c(=O)n1CCCOC | . | . | 1.7 | . | . | 6.1
O=C(N/N=C/c1cc([N+](=O)[O-])ccc1O)C1CC1 | 8.0 | -2.4 | . | 1.2 | . | .
O=C1Nc2ccccc2C(=O)N2C1C1C(=O)N(Cc3ccccc3)C(=O)C1C2c1ccc(F)cc1 (configuration not stated) | . | . | 6.5 | . | . | 2.9
CCOC(=O)C1C(=O)C=C(c2ccc(C)cc2)CC1c1ccccc1 (configuration not stated) | -4.6 | 1.8 | 1.3 | -0.2 | -9.8 | -0.1
CCc1c(C(=O)NN=Cc2ccc(OCc3ccc(F)cc3)c(OC)c2)nnn1-c1nonc1N | . | . | -4.3 | . | . | 18.5
O=C(CSc1nc2cc(Cl)ccc2s1)NCc1ccc2c(c1)OCO2 | -3.0 | -2.3 | -5.3 | 63.5* | 0.1 | -2.4
Cc1ccc(C=NNC(=O)CNC(=O)c2cccs2)o1 | . | . | 5.2 | . | . | 2.0
COc1ccc(/C=C2/N=C(SCC(=O)Nc3cc(C)on3)N(c3ccccc3)C2=O)cc1 | -6.6 | -0.9 | -2.6 | 70.2* | 6.9 | 6.6
CCCOc1ccc(C(=O)NNC(=S)NC(=O)c2ccco2)cc1 | 8.7 | -1.9 | 89.5* | 3.2 | 96.8 | 86.8*
Clc1ccc(C[n+]2c(-c3ccccc3)cc(-c3ccccc3)cc2-c2ccccc2)cc1 | 4.3 | . | 99.6* | 28.0 | 100.0 | 100.1*
CCCCOc1ccc(C(=O)NNC(=S)NC(=O)CC)cc1 | . | 4.3 | 98.2* | 1.6 | 99.5 | 93.8*
O=c1[nH]c(=S)[nH]c2nc(-c3ccccc3)cnc12 | 3.8 | . | -7.4 | -1.0 | 32.9 | 8.0
CCn1c(SCC(=O)NN=Cc2ccc(O)c(OC)c2)nc2ccccc21 | . | . | -1.3 | . | . | 0.0
Cc1cccc(C(=O)Nc2cccc(-c3cnc4ccccc4n3)c2)c1 | -2.3 | -2.4 | 2.9 | 53.3* | -0.1 | 1.1
COc1ccc(C2C(C(=O)c3cccs3)=C(O)C(=O)N2c2nncs2)cc1 (configuration not stated) | -5.9 | -8.8 | 4.5 | -866.5 | -3.1 | 7.9
COCCCNC(=O)Cn1cc(/C=C2\C(=O)NC(=O)N(c3ccccc3F)C2=O)c2ccccc21 | . | 5.0 | 9.0 | -502.7 | 7.6 | 5.7
COc1ccc(/C=C/C(=O)NCC2COc3ccccc3O2)c(OC)c1 (configuration not stated) | 2.2 | 5.3 | 98.7* | -6.6 | -4.3 | -4.8
Cc1ccc(C(C)C)cc1OCCOCCN1CCCC1 | -2.8 | -0.4 | 8.2 | 92.0* | -1.4 | 1.3
CC(=NN1CCN(c2ccccn2)CC1)c1ccc([N+](=O)[O-])cc1 | . | . | -3.2 | . | . | 6.5
O=C(ON=Cc1ccc(Cl)cc1)C1CCCCC1 | . | . | 6.7 | . | . | 2.7
CCN(C(=O)c1ccccc1F)c1nc(-c2ccc(OC)cc2)cs1 | -1.8 | 5.4 | 89.8* | -0.8 | 0.3 | -6.8
O=C(NN=Cc1cccnc1)c1ccccc1[N+](=O)[O-] | . | . | 8.0 | . | . | 1.9
CCCCCn1c(=O)c(C(=O)Nc2ncccc2C)c(O)c2ccccc21 | -2.5 | -2.7 | 100.8* | 6.7 | 99.9 | 53.4
SMILES | CCHF vOTU inh | 3CLpro inhibitor | ugtP null kill | MazEF act | Mtb betalactam | Sa RN4220 lethal
O=C1NCCCC1C(=O)NN=Cc1cc([N+](=O)[O-])ccc1O (configuration not stated) | . | . | 86.6 | . | . | 90.3*
COC(=O)Cn1cc(/C=C2\C(=O)NC(=O)N(c3ccc(OC)cc3)C2=O)c2ccccc21 | -10.9 | 0.7 | 9.8 | 111.1* | 12.2 | 2.5
CCn1c(C)cc(C=C2C(=O)c3ccccc3C2=O)c1C | 11.6 | -0.2 | -17.5 | 78.7* | . | 2.3
CC(C(N)C(=O)NC(C(=O)O)C1OC(n2ccc(=O)[nH]c2=O)C(O)C1O)C(O)c1ccc(O)cn1 (configuration not stated) | . | . | -3.1 | . | . | 5.5
O=[N+]([O-])c1nn(-c2ccccc2)[n+]([O-])c1N1CCN(c2ccccc2F)CC1 | 14.8 | -1.8 | -0.4 | 143.8* | 3.0 | -0.1
CCn1c(=O)c(C(=O)NNC(=O)Cc2ccccc2)c(O)c2ccccc21 | 4.8 | -2.1 | -4.1 | 13.4 | -3.5 | 15.1
O=C(Nc1nc2cc3c(cc2s1)OCCO3)c1ccc([N+](=O)[O-])o1 | 9.3 | -1.1 | 88.1* | 5.0 | ? | 20.9
COc1cc(C=NNC(=O)c2nonc2N)c(OC)cc1Br | . | . | -1.2 | . | . | 3.7
COc1cc(C=NN2CCN(c3ccccc3)CC2)cc(OC)c1OC(C)=O | . | . | 5.0 | . | . | -0.6
CCOC(=O)c1cc2ccc3ccccc3c2oc1=O | -373.3 | 6.1 | 10.2 | 0.9 | 6.7 | 0.9
CC1CCC2C(=O)N(c3ccccc3OC(=O)c3ccccc3)C(=O)C2C1 (configuration not stated) | 0.8 | 5.0 | 0.4 | -4.1 | 17.6 | 4.5
COc1ccc(C)cc1Nc1nc(-c2ccccc2O)nc2ccccc12 | 5.1 | 6.4 | 91.3* | 3.5 | -1.0 | 52.8
CCCC(=O)C1=C(O)C(C(=O)OC)C(C)(C)CC1=Nc1ccc(N)cc1 (configuration not stated) | 20.0 | -5.5 | 1.1 | 13.2 | 5.9 | 3.3
COc1ccc(NC(=O)CCC2COc3ccccc3O2)c(OC)c1 (configuration not stated) | 5.7 | 2.5 | -4.2 | -1.1 | -5.3 | 14.7
Cc1cc[n+](CC[n+]2ccc(C)cc2)cc1 | 4.2 | . | 4.1 | 0.3 | -1.6 | 6.6
Nc1ccc(N2CCOCC2)c2nonc12 | 108.7* | 1.6 | 8.1 | 5.4 | 0.3 | 5.2
COc1ccc2sc(-c3ccccc3OC)c(-c3ccc(SC)cc3)c2c1 | 2.1 | . | . | . | . | .
CCNC(=S)N/N=C/c1sc(N2CCCCC2)nc1-c1cccs1 | -1.3 | -4.4 | . | 257.2* | -2.0 | .
N=c1c(C(=O)NCc2ccc3c(c2)OCO3)cc2c(=O)n3ccccc3nc2n1Cc1cccnc1 | -4.0 | -7.2 | 1.2 | 13.7 | -3.8 | 3.5
CN1/C(=C/C(=O)c2ccc(Cl)cc2)Sc2cc3c(cc21)OCO3 | -5.0 | 0.7 | -4.3 | 431.3* | 2.1 | 0.5
O=C(Nc1cccc(-c2csc(Nc3ccc(Cl)cc3)n2)c1)c1cccc(C(F)(F)F)c1 | 14.1 | . | 76.1 | 1.7 | 65.7 | 88.9*
CC(C)C(C(=O)N1CCN(C(=O)OC(C)(C)C)CC1)n1cc(CCO)nn1 (configuration not stated) | . | . | 4.6 | . | . | 5.1
CCCCCCCCNC(=O)/C(C#N)=C/c1ccccc1[N+](=O)[O-] | 12.6 | -0.6 | 91.1* | 121.7* | 5.5 | 67.4
COCCNC(=O)Cn1cc(/C=C2\C(=O)NC(=O)N(c3ccccc3F)C2=O)c2ccccc21 | 4.5 | 3.1 | -5.7 | + | 1.8 | 1.7
COC(=O)/C=c1/s/c(=C(\C#N)C(=O)NCc2ccco2)n(-c2ccc(C)cc2)c1=O | 0.2 | -0.8 | . | 65.0* | 2.1 | .
Cc1cc(C)cc(NC(=O)COC(=O)CCCNC(=O)c2ccc(Cl)cc2)c1 | -2.1 | 3.4 | 98.7* | 4.6 | -1.0 | -3.8
COc1cccc(CN2C(=O)C3Cc4c([nH]c5ccccc45)C(C)(C)N3C2=O)c1 (configuration not stated) | . | . | 8.8 | . | . | 2.6
O=C(COC(=O)c1ccc2c(c1Cl)C(=O)c1ccccc1C2=O)NC1CC1 | 3.4 | -0.3 | 79.8 | 3.2 | 60.0 | 87.2*
